Reference: PubChem BioAssay (NCI)
Compounds without any hit were thinned out: in the full panel of roughly 83,000, 20% have a hit.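 A percent growth of 40 corresponds to 60% growth inhibition; 0 means no net growth; -100 means all cells died. Active threshold: below 10.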 Values without a mark were called inactive. Active and inactive are the calls of the source.

These compounds were tested on LOX IMVI melanoma (assay: NCI-60 one-dose screen, 48 h (100 = growth as untreated, 0 = no growth, -100 = all killed)). Settings: 10 µM unless noted.

| Structure (SMILES) | growth |
| --- | --- |
| COc1ccc(C(=O)Nc2ncc(Cc3cccc(Cl)c3)s2)cc1OC | 7.25% (active) |
| CN[C@]12CC3(C=CC(=O)C=C3)O[C@@]1(Cc1ccc(OC)cc1)N(C)C(=O)N2 | -50% (active) |
| Cc1nc2c(=O)[nH]c(SCC(=O)Nc3cccc(F)c3)nc2[nH]c1=O | 101% |
| O=S(=O)(Nc1ccc(Cl)cc1)c1ccc(-c2cnc(C3CC3)o2)cc1 | 50.5% |
| C=CCn1c(SCC(=O)Nc2ccc(C(=O)/C=C/c3ccc(Cl)cc3)cc2)nnc1-c1cc(-c2ccc(S(N)(=O)=O)cc2)nc2ccccc12 | 92.3% |
| CCN1C(=O)N(CC)C2C1NN=c1s/c(=C\c3ccc(Cl)cc3Cl)c(=O)n12 (stereo not given) | 18.3% |
| COC(=O)[C@H]1CCCN1C[C@@H](O)CN1C(=O)/C(=C\c2cc(OC)c(OC)c(OC)c2)c2ccccc21 | 97.2% |
| CN(C)CCCC1(c2ccc(F)cc2)OCc2cc(-c3cccc4[nH]ccc34)ccc21 (stereo not given) | -92.1% (active) |
| O=C1Nc2ccc(Br)cc2/C1=N/c1n[nH]c(=S)s1 | 90.3% |
| CCOC(=O)c1cc(-c2ccc([N+](=O)[O-])cc2)n(-c2ccc(C(=O)O)c(O)c2)c1C | 66.8% |
| COc1ccc(-c2nn(-c3ccccc3)cc2/C=C2/SC(=S)N(C)C2=O)cc1 | 77.1% |
| O=C1c2cccnc2C(=O)c2c1c(C(=O)NCCn1ccnc1)c1ccccn21 | 6.67% (active) |
| N#C/C(=C\c1ccc2ccccc2c1)c1cc2ccccc2[nH]1 | 32.3% |
| Cc1noc(C)c1C(=O)OCc1coc2ccccc2c1=O | 70.8% |
| CN(C)CCNc1nc2c3cc(Cl)ccc3nn2c2ccccc12 | 25.9% |
| CC(=O)N1N=C(c2ccc(Nc3nc(Nc4ccc(Cl)cc4)nc(Nc4ccc(Cl)cc4)n3)cc2)CC1c1ccco1 (stereo not given) | 95.7% |
| CSc1nc2sc3c(c2c(=O)n1-c1ccc([N+](=O)[O-])cc1)CCCCC3 | 94.7% |
| Cc1cc(N)c2cc(NC(=O)/C=C\c3ccccc3Cl)ccc2n1 | -75.1% (active) |
| CCN(C(=O)N1CCN(c2cc3c(cc2F)c(=O)c(C(=O)O)cn3C2CC2)CC1)c1nc(-c2ccc(Cl)cc2)cs1 | 5.32% (active) |
| COC(=O)c1cc(-c2ccc(S(C)(=O)=O)cc2)[nH]c1N/N=C/c1c(Cl)cccc1Cl | 43.6% |

| Structure (SMILES) | growth |
| --- | --- |
| NC(=O)c1c(NC(=O)c2ccccc2)sc2c1CCC(=O)C2 | 17.6% |
| Cc1ccc(C2=Nc3c(N)ncnc3NC(c3ccc4c(c3)OCO4)C2)cc1 (stereo not given) | 59.3% |
| COc1ccc(-c2nc(SCC(C)C)nc(N/N=C\c3ccc(F)cc3)c2C#N)cc1 | 97.4% |
| COc1ccc(C(c2cc(OC)c(OC)c(OC)c2)N2CCN(c3ccccc3)CC2)cc1 (stereo not given) | 87.3% |
| CCCC(=O)NC(c1ccc2c(c1)OCO2)c1ccc2cccnc2c1O (stereo not given) | 12% |
| OCCNCCCOc1ccc2ncnc(Nc3ccc(Oc4cccc(C(F)(F)F)c4)c(Cl)c3)c2c1 | -98.9% (active) |
| COC(=O)CCC(=O)C(=O)OC | -19.9% [10 mM] (active) |
| CS(=O)(=O)Nc1cc(-c2ccc3ncnc(Nc4c(Cl)ccc5c4OCO5)c3c2)cnc1Cl | -51.2% (active) |
| O=C1c2c(c3c4ccc(Br)cc4oc3c3[nH]c4ccccc4c23)C(=O)N1O | 6.55% (active) |
| O=C1/C(=C/c2ccc(-c3ccc(Br)cc3)o2)SC(=S)N1CCc1ccc(O)cc1 | 71.7% |
| CCN(CC)CCSc1nc(-c2ccccc2)c(C#N)c(=O)[nH]1 | 99.9% |
| O=C(CCCCCCN1CC(=O)N2[C@H](c3cc(Br)cs3)c3[nH]c4ccccc4c3C[C@H]2C1=O)NO | 8.65% (active) |
| C#Cc1cccc(Nc2ncnc3ccc(-c4cnc(N)nc4)cc23)c1 | 22.2% |
| O=C(c1ccc(Cl)cc1)N1CCN(c2ccnc3cc(Cl)ccc23)CC1 | 103% |
| COc1ccc(/C=C2\C(=O)N=C3N2NC(c2cc(Br)ccc2O)C=C(C)N3c2ccccc2)cc1 (stereo not given) | 95% |
| O=C(NCCCCNC(=O)OCc1ccc2c(Cl)cc(Cl)c(O)c2n1)OCc1ccc2c(Cl)cc(Cl)c(O)c2n1 | 14.4% |
| CCCCCCCCCCCCCCCCCCOc1ccccc1CC(=O)NCC[N+]1(C)CCCC1 | 53.4% |
| C=C1CC[C@@H]2[C@](C)(COC(C)=O)[C@H](OC(C)=O)CC[C@@]2(C)[C@@H]1CC(Sc1ccccc1)C1=CCOC1=O (stereo not given in full) | -83.9% (active) |
| COc1cc(CNS(=O)(=O)c2ccc(C)cc2)ccc1OCc1cn(-c2ccc(Br)cc2)nn1 | 97.9% |
| CC(=O)Cc1nsc(NC(=O)c2cc(-c3cc(Cl)cc(Cl)c3)oc2C)n1 | 97% |

These compounds were tested on SK-MEL-28 melanoma in the same assay as above. Settings: 10 µM unless noted.

| Structure (SMILES) | growth |
| --- | --- |
| COc1ccc(C(=O)Nc2ncc(Cc3cccc(Cl)c3)s2)cc1OC | 10.9% |
| CN[C@]12CC3(C=CC(=O)C=C3)O[C@@]1(Cc1ccc(OC)cc1)N(C)C(=O)N2 | 18.1% |
| Cc1nc2c(=O)[nH]c(SCC(=O)Nc3cccc(F)c3)nc2[nH]c1=O | 107% |
| O=S(=O)(Nc1ccc(Cl)cc1)c1ccc(-c2cnc(C3CC3)o2)cc1 | 61.4% |
| C=CCn1c(SCC(=O)Nc2ccc(C(=O)/C=C/c3ccc(Cl)cc3)cc2)nnc1-c1cc(-c2ccc(S(N)(=O)=O)cc2)nc2ccccc12 | 92.1% |
| CCN1C(=O)N(CC)C2C1NN=c1s/c(=C\c3ccc(Cl)cc3Cl)c(=O)n12 (stereo not given) | 66.1% |
| COC(=O)[C@H]1CCCN1C[C@@H](O)CN1C(=O)/C(=C\c2cc(OC)c(OC)c(OC)c2)c2ccccc21 | 123% |
| CN(C)CCCC1(c2ccc(F)cc2)OCc2cc(-c3cccc4[nH]ccc34)ccc21 (stereo not given) | -86% (active) |
| O=C1Nc2ccc(Br)cc2/C1=N/c1n[nH]c(=S)s1 | 114% |
| CCOC(=O)c1cc(-c2ccc([N+](=O)[O-])cc2)n(-c2ccc(C(=O)O)c(O)c2)c1C | 90.5% |
| COc1ccc(-c2nn(-c3ccccc3)cc2/C=C2/SC(=S)N(C)C2=O)cc1 | 108% |
| O=C1c2cccnc2C(=O)c2c1c(C(=O)NCCn1ccnc1)c1ccccn21 | 68.4% |
| N#C/C(=C\c1ccc2ccccc2c1)c1cc2ccccc2[nH]1 | 55.3% |
| Cc1noc(C)c1C(=O)OCc1coc2ccccc2c1=O | 86.8% |
| CN(C)CCNc1nc2c3cc(Cl)ccc3nn2c2ccccc12 | 96.3% |
| CC(=O)N1N=C(c2ccc(Nc3nc(Nc4ccc(Cl)cc4)nc(Nc4ccc(Cl)cc4)n3)cc2)CC1c1ccco1 (stereo not given) | 111% |
| CSc1nc2sc3c(c2c(=O)n1-c1ccc([N+](=O)[O-])cc1)CCCCC3 | 105% |
| Cc1cc(N)c2cc(NC(=O)/C=C\c3ccccc3Cl)ccc2n1 | -96.1% (active) |
| CCN(C(=O)N1CCN(c2cc3c(cc2F)c(=O)c(C(=O)O)cn3C2CC2)CC1)c1nc(-c2ccc(Cl)cc2)cs1 | 40% |
| COC(=O)c1cc(-c2ccc(S(C)(=O)=O)cc2)[nH]c1N/N=C/c1c(Cl)cccc1Cl | 28.2% |

| Structure (SMILES) | growth |
| --- | --- |
| NC(=O)c1c(NC(=O)c2ccccc2)sc2c1CCC(=O)C2 | 34.9% |
| Cc1ccc(C2=Nc3c(N)ncnc3NC(c3ccc4c(c3)OCO4)C2)cc1 (stereo not given) | 58% |
| COc1ccc(-c2nc(SCC(C)C)nc(N/N=C\c3ccc(F)cc3)c2C#N)cc1 | 98.8% |
| COc1ccc(C(c2cc(OC)c(OC)c(OC)c2)N2CCN(c3ccccc3)CC2)cc1 (stereo not given) | 84.5% |
| CCCC(=O)NC(c1ccc2c(c1)OCO2)c1ccc2cccnc2c1O (stereo not given) | 34.5% |
| OCCNCCCOc1ccc2ncnc(Nc3ccc(Oc4cccc(C(F)(F)F)c4)c(Cl)c3)c2c1 | 73.1% |
| COC(=O)CCC(=O)C(=O)OC | -1.85% [10 mM] (active) |
| CS(=O)(=O)Nc1cc(-c2ccc3ncnc(Nc4c(Cl)ccc5c4OCO5)c3c2)cnc1Cl | -6.42% (active) |
| O=C1c2c(c3c4ccc(Br)cc4oc3c3[nH]c4ccccc4c23)C(=O)N1O | -0.104% (active) |
| O=C1/C(=C/c2ccc(-c3ccc(Br)cc3)o2)SC(=S)N1CCc1ccc(O)cc1 | 103% |
| CCN(CC)CCSc1nc(-c2ccccc2)c(C#N)c(=O)[nH]1 | 110% |
| O=C(CCCCCCN1CC(=O)N2[C@H](c3cc(Br)cs3)c3[nH]c4ccccc4c3C[C@H]2C1=O)NO | 27.7% |
| C#Cc1cccc(Nc2ncnc3ccc(-c4cnc(N)nc4)cc23)c1 | 38.1% |
| O=C(c1ccc(Cl)cc1)N1CCN(c2ccnc3cc(Cl)ccc23)CC1 | 99.6% |
| COc1ccc(/C=C2\C(=O)N=C3N2NC(c2cc(Br)ccc2O)C=C(C)N3c2ccccc2)cc1 (stereo not given) | 99.1% |
| O=C(NCCCCNC(=O)OCc1ccc2c(Cl)cc(Cl)c(O)c2n1)OCc1ccc2c(Cl)cc(Cl)c(O)c2n1 | 50.6% |
| CCCCCCCCCCCCCCCCCCOc1ccccc1CC(=O)NCC[N+]1(C)CCCC1 | 84.2% |
| C=C1CC[C@@H]2[C@](C)(COC(C)=O)[C@H](OC(C)=O)CC[C@@]2(C)[C@@H]1CC(Sc1ccccc1)C1=CCOC1=O (stereo not given in full) | 6.34% (active) |
| COc1cc(CNS(=O)(=O)c2ccc(C)cc2)ccc1OCc1cn(-c2ccc(Br)cc2)nn1 | 99.7% |
| CC(=O)Cc1nsc(NC(=O)c2cc(-c3cc(Cl)cc(Cl)c3)oc2C)n1 | 103% |
